# Source: PubChem BioAssay AID1645887 (National Center for Advancing Translational Sciences (NCATS), 2021)
# Values joined by “and” are separate entries in the source; they are usually repeats but may differ in a detail not shown here. Identical values can stand only once. The whole screen tested about 16,000 compounds, of which about 40 (0.2%) were called active. Not shown: some 1% with an inconclusive outcome. The call rests on the fitted dose curve; in most records, active means well fitted activation curve with a large enough effect; inconclusive means small, poorly fitted or top-dose-only effect, or another doubt; inactive means no such curve, though single readings can be large or run the other way. What follows is part of a selection rich in actives, with near analogues and random picks from the rest.
# Target: Rap guanine nucleotide exchange factor 4 (Homo sapiens) (UniProt Q8WZA2)
# Sequence (Q8WZA2 whole entry, looked up): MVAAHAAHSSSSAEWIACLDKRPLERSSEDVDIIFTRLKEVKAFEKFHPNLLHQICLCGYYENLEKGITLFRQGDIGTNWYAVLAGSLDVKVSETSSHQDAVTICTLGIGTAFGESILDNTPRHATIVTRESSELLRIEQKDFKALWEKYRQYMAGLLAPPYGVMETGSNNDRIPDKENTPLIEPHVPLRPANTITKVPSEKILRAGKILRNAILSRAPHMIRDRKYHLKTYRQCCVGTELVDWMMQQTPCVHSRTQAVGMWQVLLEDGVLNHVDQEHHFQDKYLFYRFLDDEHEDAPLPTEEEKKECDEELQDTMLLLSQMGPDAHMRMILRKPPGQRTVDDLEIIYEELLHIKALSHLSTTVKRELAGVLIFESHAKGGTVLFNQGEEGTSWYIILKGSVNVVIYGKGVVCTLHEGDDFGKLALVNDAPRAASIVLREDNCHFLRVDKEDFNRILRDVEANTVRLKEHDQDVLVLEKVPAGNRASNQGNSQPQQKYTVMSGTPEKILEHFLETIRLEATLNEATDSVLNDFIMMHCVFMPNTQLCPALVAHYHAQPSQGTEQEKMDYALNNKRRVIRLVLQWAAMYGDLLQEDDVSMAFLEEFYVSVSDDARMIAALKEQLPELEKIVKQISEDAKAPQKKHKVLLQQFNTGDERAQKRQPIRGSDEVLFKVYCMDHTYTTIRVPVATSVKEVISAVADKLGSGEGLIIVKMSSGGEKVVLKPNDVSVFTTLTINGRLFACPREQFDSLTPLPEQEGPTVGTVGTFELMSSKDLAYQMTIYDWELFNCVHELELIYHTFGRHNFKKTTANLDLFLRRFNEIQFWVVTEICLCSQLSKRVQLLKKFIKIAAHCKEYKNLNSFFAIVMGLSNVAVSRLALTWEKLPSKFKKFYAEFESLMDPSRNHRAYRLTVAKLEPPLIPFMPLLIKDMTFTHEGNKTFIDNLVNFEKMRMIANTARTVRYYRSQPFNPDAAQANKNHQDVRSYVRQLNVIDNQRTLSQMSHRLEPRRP
# Assay: Validation qHTS for agonist of cAMP-regulated guanine nucleotide exchange factor 4 (EPAC2);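 on activation: exchange makes BODIPY-GDP fluorescence drop when released from Rap1B; series mostly up to about 150 µM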
# Conditions: EPAC2 Rap1B BODIPY-GDP exchange, fluorescence; activation: active compounds read high
# From the text: Principle Investigator: Xiaodong Cheng Ph.D.
# The University of Texas Medical Branch, […], TX
# In multi-cellular eukaryotic organisms, the effects of cAMP are transduced by two ubiquitously-expressed intracellular cAMP receptors, the classic protein kinase A/cAMP-dependent protein kinase (PKA/cAPK) and the more recently discovered exchange protein directly activated by cAMP/cAMP-regulated guanine nucleotide exchange factor (EPAC/cAMP-GEF). Both PKA and EPAC are ubiquitously expressed in all tissues, and an increase in intracellular cAMP levels will lead to the activation of both PKA and EPAC. Therefore, careful dissections of the individual role and relative contribution of EPAC and PKA within the overall cAMP signaling in various model systems are critical for further elucidating the mechanism of cAMP signaling. To date no EPAC-specific antagonists and agonist, as well as isoform-specific agonists have been reported, and developing EPAC-specific pharmacological probes to determine the physiological functions that EPAC play in the overall cAMP-mediated signaling remains a major challenge within the research field. Furthermore, identified regulators of EPAC may lead to new mechanism-based therapeutic strategies specifically targeting the EPAC / cAMP-signaling components as EPAC has been implicated to play important roles in major human pathological conditions such as diabetes, heart disease, and cancer.
# This qHTS will be used to screen the Molecular Libraries Small Molecule Repository (MLSMR) as a concentration-titration series using the NCGC unique quantitative screening (qHTS) platform to find activators for EPAC1. In addition, this assay will also be used as a counterscreen for the EPAC2 qHTS. This fluorescent based assay is developed and validated for EPAC1 that measures exchange using EPAC effector Rap1 complex with BODIPY-GDP, a GDP analog with a tethered fluorophores. Activators are identified by monitoring the change in fluorescence signal as the exchanged free BODIPY-GDP has a reduced fluorescence compared to Rap1-bound BODIPY-GDP. Increase in signal (activation) is the desired outcome for the EPAC1 agonist while no activity in this assay is desired for the EPAC2 agonist counterscreen.
# [1] de Rooij, J., Zwartkruis, F. J., Verheijen, M. H., Cool, R. H., Nijman, S. M., Wittinghofer, A., and Bos, J.L. (1998) Nature 396, 474-477.
# Briefly, three uL of reagents (100 nM EPAC2, 250 nM RAP1B-BODIPY-GDP, 50 uM GDP) were dispensed into a 1536-well Greiner black solid-bottom medium binding assay plate. Controls and test compounds (23 nL) were transferred to the plate via a Kalypsys pin tool equipped with a 1536-pin array. The plates were centrifuged at 1,000 rpm for 15 seconds followed by 5 minute incubation at room temperature. The assay plates were read at 5 minute intervals for 30 minutes in the ViewLux plate reader using 480nm excitation and 540nm emission filters. The results were normalized to the agonist positive control of 6.5 mM cAMP.
# On the % scale 0 is the no-effect control and ±100 the full control effect; potency means the concentration at half of the fitted maximal effect.
Structure (SMILES),activation,Potency
CC(C)c1c(O)ccc2c1CCC1[C@@](C)(C=O)CCC[C@@]21C (stereo partly specified),22.5% (inactive),
N#CC[C@H](Cc1ccccc1)N1CC[C@@H](NC(=O)OCc2ccccc2)CCC1=O,-28.7% (inactive),
COc1ccc(C(=O)N2CCC3(CC2)c2ccccc2[C@@H](NC(=O)c2ccccn2)[C@@H]3OC)c(O)c1,3.44% (inactive),
O=c1c(-c2ccc(F)cc2)nc2cnc(Oc3cccc(Cl)c3)nc2n1C[C@H]1CCCO1,10.2% (inactive),
CSc1nnc(CNC(=O)c2c(-c3ccccc3)noc2C)n1-c1ccc(F)cc1,-0.342% (inactive),
CN1CCCC(CNC(=O)c2cnn(-c3ncc4c(n3)-c3ccccc3CC4)c2C2CC2)C1 (stereo unspecified),-10.8% (inactive),
C[C@]12CCC(=O)C=C1CCC1C3CC[C@](O)(C(=O)CO)[C@@]3(C)CC3OC312 (stereo partly specified),-18.8% (inactive),
COc1ccc2c(c1)-c1nc(-n3ncc(C(=O)NCC4CCCN(C)C4)c3C3CC3)ncc1CC2 (stereo unspecified),1.91% (inactive),
C/C1=C2N=C(/C=C3N=C(/C(C)=C4\[N-][C@@](C)([C@@H]5N=C1[C@](C)(CCC(=O)NCC(C)OP(=O)(O)O[C@H]1[C@@H](O)[C@@H](n6cnc7cc(C)c(C)cc76)O[C@@H]1CO)[C@H]5CC(N)=O)[C@@](C)(CC(N)=O)[C@@H]4CCC(N)=O)[C@@](C)(CC(N)=O)[C@@H]\3CCC(N)=O)C(C)(C)[C@@H]/2CCC(N)=O.CC(=O)O.[Co] (stereo partly specified),,56.2 µM (active)
Cc1cnc2ccccc2c1/C=C/c1ccc(N(C)C)cc1,20.8% (inactive),
CCNc1ncc2nc(-c3ccccc3)c(=O)n(CCc3ccccc3)c2n1,4.35% (inactive),
Nc1ccc2cc3ccc(N)cc3nc2c1,,89.1 µM (active)
COc1cccc2c1C(=O)c1c(O)c3c(c(O)c1C2=O)C[C@@](O)(C(=O)CO)C[C@@H]3O[C@H]1C[C@H](N)[C@H](O)[C@H](C)O1,-17.2% (inactive),
CCN(CC)CCCC(C)Nc1ccnc2cc(Cl)ccc12 (stereo unspecified),-8.87% (inactive) and 0.526% (inactive) and -22.7% (inactive),
CO[C@H]1[C@H](NC(=O)c2ccco2)c2ccccc2C12CCN(Cc1cnc(N(C)C)s1)CC2,-21.4% (inactive),
COCC(=O)N1CCC[C@@]2(CCN(c3ccccn3)C2)C1,-5.3% (inactive),
Cc1cc2nc3c(=O)[nH]c(=O)nc-3n(C[C@H](O)[C@H](O)[C@H](O)CO)c2cc1C,,79.4 µM (active) and 100 µM (active)
Cc1cccc(CNc2nc(-c3ccc4c(c3)OCO4)nc3ccccc23)c1,5.64% (inactive),
Cc1oc(-c2ccccc2NC(=O)C2CCCO2)nc1CNC(=O)c1[nH]c2c(C)ccc(C)c2c1C (stereo unspecified),8.6% (inactive),
OCCN(CCO)c1nc(N2CCCCC2)c2nc(N(CCO)CCO)nc(N3CCCCC3)c2n1,,112 µM (active) and 100 µM (active)
CC[C@H]1OC(=O)[C@H](C)[C@@H](O[C@H]2C[C@@](C)(OC)[C@@H](O)[C@H](C)O2)[C@H](C)[C@@H](O[C@@H]2O[C@H](C)C[C@H](N(C)C)[C@H]2O)[C@](C)(O)C[C@H](C)C(=NOCOCCOC)[C@H](C)[C@@H](O)[C@]1(C)O,-4.72% (inactive),
CC(=O)Nc1ccc(S[C@@H](CCN2CC[C@H](C(C)(C)C)CCC2=O)c2ccccc2)cc1,-31.2% (inactive),
N[C@@H](Cn1cc(I)c(=O)n(Cc2ccc(C(=O)O)cc2)c1=O)C(=O)O,2.18% (inactive),

Structure (SMILES),activation,Potency
CCOC(=O)C[C@H]1c2cc(F)ccc2S(=O)(=O)N1C1CCCC1,-9.78% (inactive),
O=C1[C@H](Cc2ccccc2)NC/C=C\C[C@@H](c2ccc(Cl)cc2)N1Cc1ccccc1,-43% (inactive),
CC(=O)[C@]1(O)Cc2c(O)c3c(c(O)c2[C@@H](O[C@H]2C[C@H](N)[C@H](O)[C@H](C)O2)C1)C(=O)c1c(O)cccc1C3=O,,100 µM (active)
COC(=O)CC[C@H](N)C(=O)O,-14% (inactive),
O=C(O)[C@@H]1CN[C@@H](C(=O)O)C1,11.8% (inactive),
CNc1ccnc(-c2cccc(NS(C)(=O)=O)c2)n1,1.54% (inactive),
CCCCCCCCCC[n+]1ccc(/C=C/c2c[nH]c3ccccc23)c2ccccc21,-5.9% (inactive),
Nc1ncnc2c1ncn2[C@@H]1O[C@H](COP(=O)(O)OP(=O)(O)OP(=O)(O)OP(=O)(O)OC[C@@H]2O[C@H](n3cnc4c(N)ncnc43)[C@@H](O)[C@H]2O)[C@@H](O)[C@H]1O,12.8% (inactive) and -62.2% (inactive),
CC(C)C[C@@H](CO)N1CCN(Cc2cccc(C#N)c2)CCC1=O,-27.7% (inactive),
O=c1c(-c2ccc(F)c(F)c2)nc2cncnc2n1Cc1ccccc1,-20.1% (inactive),
O=c1c(-c2ccccc2)nc2cnc(Oc3ccccc3)nc2n1Cc1cccs1,-18.6% (inactive),
C=CCN1[C@@H](Cc2ccccc2)COCCS1(=O)=O,-11.2% (inactive),
CC(=O)OCC1=C(C(=O)O)N2C(=O)C(NC(=O)CSc3ccncc3)[C@@H]2SC1 (stereo partly specified),-16.2% (inactive),
CN(C)c1ccc(/C=C/c2c3c(nc4ccccc24)CCCC3)cc1,,44.7 µM (active)
Cc1c(C(=O)NCc2ccco2)cnn1-c1ncc2c(n1)-c1ccccc1CC2,-0.162% (inactive),
COCCn1c(=O)c(C)nc2cnc(OC)nc21,-6.26% (inactive),
C[C@@H]1CN(Cc2ccc3c(c2)CN(Cc2cccc4c2OCO4)CCO3)C[C@H](C)O1,-2.91% (inactive),
Nc1ccc2nc[nH]c2c1,-7.36% (inactive),
CCN(CC)CCCC(C)Nc1cc(/C=C/c2ccccc2Cl)nc2cc(Cl)ccc12 (stereo unspecified),16.5% (inactive),
CN(C)C(=O)c1ccc(-c2cc(NCc3cccs3)ncn2)cc1,-16.8% (inactive),
CN(Cc1ccco1)c1ncnc2ccc(-c3ccccc3C(F)(F)F)cc12,-4.16% (inactive),
Cc1cc2c(c(-c3cnccn3)c1)OC(CNC(=O)c1ccc(-n3nc(C)cc3C)cc1)C2 (stereo unspecified),-7.18% (inactive),
O=c1c(-c2ccc(Cl)cc2)nc2cnc(N3CCOCC3)nc2n1Cc1ccc(F)cc1,-11.5% (inactive),
